# AmpC inh detg: AmpC beta-lactamase inhibition with detergent present. AmpC hydrolysis of nitrocefin, absorbance 480 nm, 0.01% Triton. Potency, µM (series often up to 114 µM), inactives show at the top dose activity change, negative = inhibition, actives largely listed as inhibitors. actives 0.041% (n = 370,000);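 further: 0% = no-compound wells and -100% = no-enzyme wells; nearly all actives have a fitted effect of over 25% in size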
# Target sequence (P00811 whole entry, looked up): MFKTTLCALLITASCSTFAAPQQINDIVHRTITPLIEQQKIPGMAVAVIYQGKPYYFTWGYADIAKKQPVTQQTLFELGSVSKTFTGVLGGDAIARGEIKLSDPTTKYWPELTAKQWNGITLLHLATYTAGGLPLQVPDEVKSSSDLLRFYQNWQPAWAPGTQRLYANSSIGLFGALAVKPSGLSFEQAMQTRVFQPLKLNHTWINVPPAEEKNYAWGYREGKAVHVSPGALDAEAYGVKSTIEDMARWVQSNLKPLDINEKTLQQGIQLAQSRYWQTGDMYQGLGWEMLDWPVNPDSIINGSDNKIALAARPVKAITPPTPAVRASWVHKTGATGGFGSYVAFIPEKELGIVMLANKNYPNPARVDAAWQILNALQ
#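 20 mM phosphate pH 7.0 + 0.01% (detergent screen) or 0.0001% Triton X-100; 5.3 nM AmpC reagent; cpd preinc 15 min RT; nitrocefin (800 uM stock) to start; A480 q20 s × 4 min; Activity was normalised to no-enzyme and no-compound control wells.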
# Pf growth 96h: P. falciparum growth inhibition at 96 hours; AID 504834; P. falciparum luciferase reporter growth, 96 h; Potency, µM (series often up to 28.7 µM), for inactives: at the top dose activity change, negative = inhibition, usual class: inhibitors; actives 6.9% (n = 320,000)
#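 Compounds incubated with erythrocytes infected by luciferase-expressing P. falciparum (2% hematocrit, 0.05% parasitemia final) for 96 hours, 37 C in 5% CO2. Growth inhibition scored as decreased luciferase luminescence.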
# Pf growth 48h: inhibits P. falciparum growth in the first generation, 48 h; P. falciparum luciferase growth in erythrocytes, 48 h; Potency, µM (top dose mostly 28.7 µM), without a hit: at the highest dose activity change, negative = inhibition, most hits filed as inhibitors; AID 504832; actives 5.9% (n = 310,000)
#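 Luminescence readout; reporter = integrated firefly luciferase in P. falciparum. RBC culture at 2% hematocrit, 0.1% parasitemia final, 37 C/5% CO2; decreased signal taken as growth inhibition.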
# AmpC inh no detg: inhibitors of E. coli AmpC beta-lactamase without detergent | actives 0.52% (n = 330,000) | Potency, µM (titrated, usually from 57.1 µM), inactives show top-dose activity change, negative = inhibition, usual class: inhibitors | AmpC nitrocefin hydrolysis, absorbance 480 nm, 0.0001% Triton;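 further: plate controls were no compound for no effect and no enzyme for full effect; nearly all actives have a fitted effect of over 20% in size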
#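 AmpC (5.3 nM in the dispensed reagent) in 20 mM phosphate pH 7.0 with 0.01% (detergent screen) or 0.0001% Triton X-100 was preincubated with compounds for 15 min at room temperature. Nitrocefin was then added from an 800 uM solution, and hydrolysis was followed at 480 nm.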
# HCV inhibitor: HCV inhibition | Huh7.5.1 HCVcc-Cre infection, luciferase reporter, 44 h | Potency, µM (series often up to 41.8 µM), without a hit: top-dose activity change, negative = inhibition, hits mostly inhibitors | actives 3.4% (n = 340,000) | AID 651820
#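 Seed cells (1,000/well) for 4 h; treat with compound and infect with HCVcc-Cre, moi about 0.5. Incubate 44 h, then detect luciferase activity.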
# AMA1 RON2 block: disrupts binding of P. falciparum AMA1 to RON2; AlphaScreen AMA1-biotinylated RON2 peptide binding; Potency, µM (titrated, usually from 58.2 µM), without a hit: top-dose activity change, negative = inhibition, hits mostly inhibitors; actives 0.2% (n = 360,000); AID 720542;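 further: 0% = vehicle wells and -100% = peptide control; nearly all actives have a fitted effect of over 45% in size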
#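 AMA1 (3D7) with his tag at 25 nM final met compounds first, then biotinylated RON2 peptide at 25 nM; detection used donor plus acceptor beads, 10 µg/mL apiece, read by AlphaScreen after 30 min at room temperature.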
# An asterisk follows results filed as active; ? = inconclusive; / = no result shown; [ ] = another dose, or the depositor's remark. Compounds with a hit are over-represented: about 11% of the library has one in this group of screens. The call rests on the fitted dose curve; in most records, active means well fitted curve in the direction sought with a large enough effect; inconclusive means small, poorly fitted or top-dose-only effect, or another doubt; inactive means no such curve, though single readings can be large; an effect the other way counts as inactive or inconclusive. Unless noted, on the % scale 0 is the no-effect control and ±100 the full control effect; potency means the concentration at half of the fitted maximal effect.
SMILES,AmpC inh detg,Pf growth 96h,Pf growth 48h,AmpC inh no detg,HCV inhibitor,AMA1 RON2 block
COc1ccccc1CNC(=O)c1cc(C)nn1-c1ccccc1,-2%,-2%,-1%,-10%,7%,-10%
CN1C/C(=C\c2ccc(N3CCOCC3)cc2)C(=O)/C(=C/c2ccc(N3CCOCC3)cc2)C1,-13%,65%,?,70%,11µM*,-5%
Cc1ccc(N2CC(c3nnc(Cc4ccc(F)cc4)o3)CC2=O)cc1 (configuration not stated),-7%,/,/,/,/,/
COc1cccc2cc(C(=O)NCCc3c(C)[nH]c4ccc(Br)cc34)c(=O)oc12,-15%,/,/,/,/,/
COc1ccc(Oc2nc(-c3ccccc3)ncc2S(=O)(=O)c2ccccc2)cc1,5%,?,15µM*,?,?,-6%
c1ccc(Cn2nnnc2C(c2ccncc2)N2CCOCC2)cc1 (configuration not stated),-10%,0.74µM*,15%,-28%,14%,7%
O=C(ONC1=NCCCCC1)c1ccc(Cl)cc1,?,/,?,-15%,2.5µM*,0%
O=C(CN1C(=O)COc2ccc(S(=O)(=O)N3CCCC3)cc21)N1CCN(c2ccc(Cl)cc2)CC1,10%,/,/,/,/,/
C/C(=N\NC(=O)c1cc2ccccc2cc1O)c1ccccn1,-2%,10%,3.7µM*,-52%,3.2µM*,60%
CCCSc1nc(N)c2c3c(sc2n1)CN(C)CC3,?,?,?,-45%,-12%,-1%
O=C(CN1CCC(C(=O)c2ccc(F)cc2)CC1)NCc1ccccc1F,9%,6.6µM*,-25%,43%,11µM*,-6%
Cc1ccc(CNC(=O)[C@H](C)N2C(=O)N3CCc4c([nH]c5ccccc45)[C@@]3(C)C2=O)cc1,5%,-10%,?,86%,?,-2%
C#CCOCCOCCOCCNc1nc(N2CCN(C(=O)CCCCCCCCCCNC(=O)[C@H]([C@@H](C)CC)n3cc(CCCCCN)nn3)CC2)nc(N2CCN(C(=O)CCCCCCCCCCNC(=O)[C@H](CCCCN)n3cc(CCCC(=O)O)nn3)CC2)n1,21%,?,12µM*,344%,11µM*,-12%
Cc1ccc(CN2CC(=O)N3[C@H]4c5cc(Cl)ccc5OC[C@@H]4[C@H](c4ccccc4)[C@]3(C)C2=O)cc1,-3%,8.3µM*,6.6µM*,-4%,?,-5%
COc1ccc(C[C@H]2CN3C(=NC[C@@H]3C(C)C)N2CCNC(=O)c2ccc(C)c(Br)c2)cc1,5%,2.1µM*,?,41%,-24%,-17%
O=C(Nc1ccccc1)NC1(C(=O)NCCCN2CCOCC2)CCCCC1,-21%,122%,-27%,-8%,-5%,0%
COc1cc(NC(=O)c2cccnc2)ccc1-c1cc2ccccc2oc1=O,-1%,57%,-5%,-11%,/,/
O=S1(=O)c2c(F)cccc2OC(COc2ccccc2)CN1CCc1ccc(F)cc1 (configuration not stated),/,/,/,/,-26%,9%
COc1ccc(NC(=O)CSc2nnc(C3CCCCC3)n2N)cc1,-2%,16%,5%,-6%,4%,6%
COc1cc(-c2noc(-c3ccc(N4CCOCC4)c([N+](=O)[O-])c3)n2)cc(OC)c1OC,8%,/,/,/,/,/
CCc1ccc(C2=NN(CCC(=O)NCCc3ccccc3)C(=O)CC2)cc1,3%,/,/,/,/,/
CCC1=C2CC[C@H]3C(=O)N(c4ccccc4)C(=O)[C@H]3[C@H]2[C@@]2(C)C(=NCc3ccccc3)OC(=O)N2C1=O,0%,?,?,52%,8%,-4%
CCCOc1ccc(NC(=O)CC2C(=O)N(c3ccc(C)cc3)C(=O)N2C(C)C)cc1 (configuration not stated),11%,/,/,/,/,/
CSCCC(NS(=O)(=O)c1ccc2ccccc2c1)C(=O)OCC(=O)c1ccc(C(C)C)cc1 (configuration not stated),-7%,3%,19%,7.9µM*,-12%,-13%
COc1ccc(CS(=O)c2nc(C)cc(C)c2S(C)(=O)=O)cc1 (configuration not stated),?,30%,12µM*,8%,-2%,0%
SMILES,AmpC inh detg,Pf growth 96h,Pf growth 48h,AmpC inh no detg,HCV inhibitor,AMA1 RON2 block
COc1cc(C(=O)Nc2ccc(S(=O)(=O)NC(C)(C)C)cc2)cc(OC)c1OC,?,-55%,/,-14%,13µM*,-5%
CCOC(=O)CC1=NN(c2ccccc2)C(=O)/C1=C\c1ccc(N(C)C)cc1,1%,5.9µM*,?,-17%,9%,?
CN1/C(=C\C(=S)NC(=O)c2cccc(Br)c2)C(C)(C)c2ccccc21,-5%,12µM*,?,-28%,11µM*,?
COc1cccc(C2CC(c3cccc(Br)c3)n3ncnc3N2)c1 (configuration not stated),?,12µM*,-5%,42%,1%,-1%
Cc1cccc(/C=N/Nc2cc(N3CCOCC3)nc(N3CCOCC3)n2)c1,-5%,?,?,117%,6.3µM*,-27%
CCOC(=O)c1cccc(NC(=O)c2cc(S(=O)(=O)N3CCCCCC3)cn2C)c1,4%,/,/,/,/,/
CCN(CC)C(=O)CSc1nc2cc3c(cc2c(=O)n1CCCCCC(=O)NCCc1ccc(OC)c(OC)c1)OCO3,-7%,/,/,/,/,/
CCc1ccccc1NC(=O)CCC(=O)N1CCSc2ccccc21,-14%,4.1µM*,-10%,-8%,-12%,2%
COc1cc(O)c(C(CCN2CCN(c3ccccc3)CC2)c2cc(OC)c(OC)c(OC)c2)c(OC)c1 (configuration not stated),-2%,0.93µM*,1.3µM*,125%,-22%,-25%
COc1cc(OC)cc(-c2cc3nc(C)c(CCC(=O)O)c(C)n3n2)c1,-14%,9.3µM*,/,112%,11%,2%
O=C(COc1ccccc1F)OCc1cc(=O)n2nc(C3CC3)sc2n1,2%,/,/,/,/,/
CC(C)CCN(C(=O)Nc1ccc(Cl)c(Cl)c1)C1CCN(C(C)C)CC1,3%,/,/,/,/,/
CN(C)c1cccc(NC(=O)C2Cc3c(-c4ccc(Cl)cc4)ccnc3O2)c1 (configuration not stated),/,/,/,/,/,25µM*
NC[C@H](O)c1ccc(O)c(O)c1,-14%,1%,1%,-34%,1%,2.8µM*
Cc1ccc(NC(=O)C2CCN(c3ncnc4c3nc3n4CCCCC3)CC2)nc1,3%,61%,-12%,123%,13µM*,?

# Screening data from PubChem BioAssay.
